High-throughput results (PubChem BioAssay)
Sampled rows, rich in hits. Any-hit rate of the full collection: about 1.3%.
IL-2 act – qHTS of IL-2 Activators. IL-2 activation reporter assay, cell-based qHTS; stimulated with anti-CD3/CD4/CD28 beads; in transgenic mouse T cells. activation, % (series mostly up to about 46 µM). actives 0.065% (n = 360,000). AID 652025, 2013; in the data active = activation above about 50%; inconclusive = mostly about 30% to 49%
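EGFP and DsRed fluorescence is measured by plate cytometry in unstimulated transgenic mouse T cells exposed to compound for 60 minutes, then stimulated 18 hours at 37 degrees C with anti-CD3/anti-CD4 beads plus anti-CD28.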
a7 integrin act – qHTS for Activators of Integrin-Mediated Alleviation for Muscular Dystrophy; alpha7betagal myoblasts, beta-gal FDG fluorescence, 48 h; Potency, µM (doses to about 38.3 µM), hits mostly activators; actives 0.064% (n = 350,000); AID 624291, 2012; also: nearly all actives have a fitted effect of over 60% in size
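alpha7betagal+/- myoblasts (passage 13, 250/well) treated 48 h at 37C with compounds at 1:260 dilution of DMSO stock. Lysed, then beta-galactosidase activity read as FDG fluorescence (ex 480/em 540) after 30 min, with pre-read for autofluorescence.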
PKM2 act – qHTS Assay for Activators of Human Muscle isoform 2 Pyruvate Kinase | Pyruvate kinase PKM (Homo sapiens), P14618 | Potency, µM (doses to about 57.5 µM), hits mostly activators | AID 1631, 2009 | purified PKM2, Kinase-Glo ATP luminescence, activation; response scale: 0% is enzyme alone, no compound | actives 0.34% (n = 260,000); also: nearly all actives have a fitted effect of over 55% in size
Target sequence (P14618 whole entry, looked up, canonical isoform): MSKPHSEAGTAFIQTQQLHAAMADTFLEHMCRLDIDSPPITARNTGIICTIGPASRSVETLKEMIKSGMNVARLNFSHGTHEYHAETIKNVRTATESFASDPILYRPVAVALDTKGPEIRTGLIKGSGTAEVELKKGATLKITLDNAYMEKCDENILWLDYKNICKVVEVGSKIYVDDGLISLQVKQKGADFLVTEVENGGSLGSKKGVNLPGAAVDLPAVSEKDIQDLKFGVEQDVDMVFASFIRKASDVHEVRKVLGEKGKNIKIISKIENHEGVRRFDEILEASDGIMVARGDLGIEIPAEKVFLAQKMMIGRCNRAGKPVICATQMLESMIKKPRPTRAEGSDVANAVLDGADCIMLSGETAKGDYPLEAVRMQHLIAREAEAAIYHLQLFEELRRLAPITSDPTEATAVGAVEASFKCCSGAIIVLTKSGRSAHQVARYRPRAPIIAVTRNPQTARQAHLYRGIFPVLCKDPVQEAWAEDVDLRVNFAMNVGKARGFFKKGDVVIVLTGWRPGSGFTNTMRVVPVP
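ATP formation by purified human PK-M2, quantified via coupled luciferase luminescence after 1 h at room temperature with 0.1 mM ADP and 0.5 mM PEP final.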
Apoferritin bind – qHTS Assay for Identification of Novel General Anesthetics; Ferritin light chain (Equus caballus), P02791; apoferritin/1-aminoanthracene competitive binding, fluorescence; Potency, µM (titrated, usually from 77.5 µM), actives largely listed as inhibitors; actives 0.074% (n = 350,000); AID 485281, 2010; also: nearly all actives have a fitted effect of over 20% in size
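In PBS, apoferritin at 10 uM is loaded with 1-AMA from a 50% saturated solution. After 10 min of compound exposure at ambient temperature, reduced 535 nm fluorescence indicates probe displacement.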
BRCA1 expr act – qHTS Assay to Identify Small Molecule Activators of BRCA1 Expression. actives 1.1% (n = 380,000). MCF7-BRCA1-FFLuc reporter, luminescence, 48 h; response scale: scaled: vehicle 0%, 10 µM genistein 100%. Potency, µM (doses to about 46.1 µM), usual class: activators. AID 624202, 2012; also: nearly all actives have a fitted effect of over 80% in size
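Using MCF7 cells harboring a BRCA1 firefly luciferase reporter, plated 2 h before compound pinning, the screen measured luminescence after 48 h incubation. Responses were normalized to DMSO and 10 microM genistein, then fitted for concentration-effect.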
Each line names hits and unclear results; the compound was inactive in the other large screens. Unless noted, calls follow the shape of the dose curve; as a rule, active = well fitted curve in the direction sought with a large enough effect; inconclusive = small, poorly fitted or top-dose-only effect, or another doubt; inactive = no such curve, though single readings can be large; an effect the other way counts as inactive or inconclusive.

CCCCc1nc2cc(C(=O)N3CCNC(=O)C3)ccc2o1	none (no result: PKM2 act)
Cc1cc([N+](=O)[O-])ccc1-c1ccc(C2Nc3ccccc3C(=O)N2O)o1 (stereo not given)	PKM2 act 14µM, Apoferritin bind inconclusive
Cc1c(C(=O)NC2CCC(C)CC2)oc2ccccc12 (stereo not given)	BRCA1 expr act 5µM
CCc1ccc(CCC(=O)Nc2ncc(Cc3ccccc3Cl)s2)o1	PKM2 act 14µM
CCOC(=O)C1=C(C)N(C)C(=S)NC1c1c(OCC)ccc2ccccc12 (stereo not given)	a7 integrin act inconclusive
CN(C)c1ncnc2c1ncn2-c1ccccc1	BRCA1 expr act 11µM (no result: PKM2 act, Apoferritin bind)
COc1cc(CNCc2ccccn2)ccc1OCC(N)=O	none
CC(C)(C)c1ccc(/C=C/C(=O)N2CCCCC2)cc1	Apoferritin bind inconclusive, BRCA1 expr act 7.1µM
Cc1ccc(C(=O)N2c3ccccc3CC2C)o1 (stereo not given)	Apoferritin bind inconclusive, BRCA1 expr act 4µM
Brc1ccc[n+](CCc2ccccc2)c1	none (no result: IL-2 act, a7 integrin act, PKM2 act, Apoferritin bind)
CCc1cccc(NC(=O)CSc2nc3ccccc3nc2N2CCCCC2)c1	none (no result: IL-2 act, a7 integrin act, PKM2 act)
COc1ccc(NC(=O)c2ccc3snnc3c2)cc1	BRCA1 expr act 6.31µM
COc1ccc(C(=O)Nn2c(C)nc3ccccc3c2=O)c(OC)c1	none (no result: PKM2 act)
CC[N+](CC)(CC)c1ccc(/C=C/c2ccc3ccccc3n2)cc1	none (no result: IL-2 act, a7 integrin act, PKM2 act, Apoferritin bind)
O=C(c1ccc(-c2ccccc2Cl)o1)N1CCC1	BRCA1 expr act 2.8µM (no result: PKM2 act, Apoferritin bind)
O=C(Nc1ncc(Cc2ccccc2Cl)s1)C1CCCO1 (stereo not given)	BRCA1 expr act 4.5µM
CCCCNC(=O)CSc1nnc(Cc2ccc(Cl)c(Cl)c2)c(=O)[nH]1	a7 integrin act 1.4µM
CC(C)(C)S(=O)(=O)c1cnc(N2CCCCC2)nc1N	none
CCc1cc(C(=O)NNC(=S)Nc2cc(C)ccc2C)cs1	none
O=C(/C=C/c1ccccc1Cl)NCCc1ccccc1	Apoferritin bind inconclusive, BRCA1 expr act 11.2µM
CCN(CC)C(=O)c1cc2c(=O)c3cc(Cl)ccc3oc2nc1C	BRCA1 expr act inconclusive
COc1ccc(/C=N/Nc2ccc([N+](=O)[O-])cc2)cc1Cn1cc([N+](=O)[O-])cn1	none
O=c1[nH]c(=O)c2nc3c4ccccc4c4ccccc4c3nc2[nH]1	PKM2 act 11.2µM
COC(=O)C1=C(C(=O)OC)[C@@H]2Nc3ccccc3[C@@]23C[C@@H](C(=O)OC)N(S(=O)(=O)c2ccc(C#N)cc2)C3=N1	none (no result: IL-2 act, a7 integrin act, Apoferritin bind, BRCA1 expr act)
O=C(O)c1ccc(NC(=O)c2cc3c([nH]c2=O)CCCC3=O)cc1	none (no result: IL-2 act, a7 integrin act, PKM2 act, Apoferritin bind)
CC(=O)Nc1ccc(NC(=O)Nc2ccc3c(c2)N(C)C(=O)CS3)cc1	none
COc1cccc(C=NN2CCCCCC2)c1OC	BRCA1 expr act 11µM (no result: PKM2 act, Apoferritin bind)
COc1ccc(NC(=O)c2cc(C)on2)cc1	a7 integrin act inconclusive, BRCA1 expr act 7.1µM
O=C(C[n+]1c(Cl)ccc2ccccc21)c1ccc2ccccc2c1	none (no result: IL-2 act, a7 integrin act, PKM2 act, Apoferritin bind)
O=C(CSc1nncs1)NC(=O)Nc1ccc2c(c1)OCCO2	BRCA1 expr act 4.5µM
CCCSc1nsc(NC(=O)CCC)n1	BRCA1 expr act 1.41µM
Cc1c(C(=O)OCC(=O)N2CCCC(C)C2)oc2ccccc12 (stereo not given)	BRCA1 expr act 10µM (no result: PKM2 act, Apoferritin bind)
S=C(c1ccc(-c2ccc(Br)cc2)o1)N1CCCCC1	Apoferritin bind inconclusive, BRCA1 expr act inconclusive
O=C(/C=C/c1ccc(F)cc1)NC(=S)Nc1ccccc1O	BRCA1 expr act 13µM (no result: PKM2 act)
COc1ccccc1C(=O)Nc1ccc2c(c1)nc(CCNC(C)=O)n2C	BRCA1 expr act 10µM
Cc1ccccc1-n1c(C)cc(/C=C(\C#N)C(=O)NCC2CCCO2)c1C (stereo not given)	BRCA1 expr act 14.1µM
